# Hits are enriched below; roughly 2.8% of the tested compounds scored in any of these assays.
# HIF-2a inh: HIF-2a inhibition | actives 0.72% (n = 360,000) | inhibition, % at 18.8 µM | 786-0 RCC cells HIF-2a reporter, luciferase luminescence, overnight;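 active = inhibition of the luminescence signal of 40% or more relative to plate controls, in a single-dose primary screen at 18.75 µM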
# KKLEB cytotox: counter-screen for CF NF-kB inhibitors: cytotoxicity; KKLEB CF airway cells viability, ATPlite luminescence, overnight; hits give low values; cells stimulated with P. aeruginosa culture filtrate; activity change (cytotoxicity), % at 5 µM; actives 0.36% (n = 360,000); AID 602141;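 active = corrected activity change at or below -50% at 5 µM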
# Peg3 promoter: reduces Peg3 promoter-driven luciferase expression in HeLa; HeLa PEG-Prom luciferase reporter, luminescence, overnight; inhibition, % at 20 µM; actives 1.7% (n = 360,000);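 active = inhibition of at least 50% at 20 µM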
# Shn3 inh set2: inhibitors of Schnurri-3 3'UTR reporter in osteoblasts | Clone20 osteoblast Shn3 3'UTR firefly luciferase, 24 h | inhibition, % at 12.5 µM | actives 0.52% (n = 360,000);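 active = mean inhibition of at least 75% with every replicate also reaching 75%; inconclusive = mean inhibition at least 75% but some replicate below; inactive = mean inhibition below 75%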;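 note: 0% = median of neutral control wells and 100% = pilot-screen positive control compound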
# MITF TRPM1 inh: inhibitors of MITF-driven TRPM1 promoter in melanoma cells | SK-MEL-5 TRPM1 promoter luciferase, 24 h | AID 488899 | actives 0.83% (n = 330,000) | inhibition, % at 12.5 µM;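 active = mean inhibition across replicates of 60% or more, whatever share of single replicates reaches that level; inconclusive = some that reach 60%, reason not given; inactive = mean inhibition across replicates below 60%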
# CF NFkB inh: inhibitors of cystic fibrosis induced NF-kB. actives 0.86% (n = 360,000). inhibition, % at 5 µM. KKLEB NF-kB-GFP reporter, PAF-induced, GFP fluorescence overnight;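 active = at least 50% inhibition at 5 µM, scaled per plate between neutral and stimulator controls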;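 note: PAF is a Pseudomonas aeruginosa culture filtrate used as stimulus; plate controls were PAF-stimulated DMSO wells for no effect and unstimulated DMSO wells for full effect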
# An asterisk follows results filed as active; ? = inconclusive; . = no result given.
SMILES,HIF-2a inh,KKLEB cytotox,Peg3 promoter,Shn3 inh set2,MITF TRPM1 inh,CF NFkB inh
CC(=O)c1ccc(-c2ccc(C(=O)NC3CCCCCC3)o2)cc1,11,-2,24,2,-1,13
CCCc1cc(=O)oc2cc(C)cc(OCC(=O)Nc3cccnc3)c12,12,-3,87*,-12,3,-18
CCOC(=O)C1(C(N)=O)OC1(c1ccc(Cl)cc1)c1ccccc1Cl (stereo not drawn),-1,10,69*,-33,0,-9
O=C1NC(=S)N/C1=C/c1ccc2c(c1)OCO2,20,-22,72*,-6,59,78*
COc1cc(/C=C/C(=O)OCC(=O)N2c3ccccc3NC(=O)C2(C)C)cc(OC)c1OC,-13,-19,65*,3,-8,15
CC(C)(C)c1nn(-c2ccccc2)c2[nH]c(=O)c(CNCc3ccco3)cc12,27,12,-10,-1,67*,-4
CCCCCCCCC(c1nc2ccccc2[nH]1)N1CCN=C1c1cc2ccccc2[nH]1 (stereo not drawn),29,-26,100*,16,.,14
COC(=O)c1[nH]c2c(c1C)C(=O)CC(c1ccccc1)C2 (stereo not drawn),6,-29,15,1,27,42
CCCSc1nc(NCc2ccco2)c2c3c(sc2n1)COC(C)(C)C3,-141,0,-65,-1,-16,-2
CCNC(=S)NNC(=O)c1cc(-c2cccc(OC)c2)nc2ccccc12,-119,-4,-103,-5,1,-10
O=C(COc1ccc(CNC[C@H]2O[C@@H](n3ccc(=O)[nH]c3=O)[C@H](O)[C@@H]2O)cc1)Nc1ccccn1,-76,-11,-64,-18,.,1
O=C(CCCN1C(=O)/C(=C/c2ccc3c(c2)OCO3)SC1=S)Nc1cccc(C(=O)O)c1,88*,-24,28,-4,10,3
Oc1ccccc1-c1cc(C(F)(F)C(F)F)nc(-c2ccccc2)n1,-5,6,8,-13,10,16
CC(=O)Nc1ccc2cnn(C(C)=O)c2c1,-18,4,-10,-24,.,-31
COc1ccc(-c2nn(-c3ccccc3)cc2/C=N/N2C(=O)CSC2=S)cc1,43*,-21,57*,-13,104*,19
CC(OC(=O)c1nc(Cl)ccc1Cl)C(=O)Nc1ccc2c(c1)OCCO2 (stereo not drawn),10,5,-19,-18,7,-26
O=C(NCc1ccccc1CN1CCCC1)c1ccc(S(=O)(=O)Nc2ccccc2)cc1,11,2,30,16,.,1
CC(C)c1ccc(NC(=O)C(c2ccc3c(c2)OCO3)N2CCCCC2)cc1 (stereo not drawn),-48,1,5,32,.,5
COc1cccc(CNc2nc(NCc3ccccc3)nc3ccsc23)c1,6,-9,64*,51,.,20
Cc1cc(C(=O)NC2CCCc3c2cnn3-c2ccc(C)c(C)c2)n(C)n1 (stereo not drawn),-5,-16,20,88*,40,16
N#C/C(=N\Nc1ccc(Cl)cc1)C(N)=S,-161,-39,-31,11,-7,61*
COc1ccc(-c2cc3nc4n(c(=O)c3s2)CCCCC4)cc1,-195,-14,-214,-10,-57,-5
Oc1ccc(N=Nc2ccccc2C(F)(F)F)c2cccnc12,17,-2,26,90*,73*,-1
CCN(CC)S(=O)(=O)c1ccc(N2CCCC2)c(NC(=O)c2ccc(N3CCCC3=O)cc2)c1,13,22,4,-3,-4,-3
CCN(CC)CCn1c(=N)n(CC(O)COc2cccc(C)c2)c2ccccc21 (stereo not drawn),18,-18,58*,82,4,-2
SMILES,HIF-2a inh,KKLEB cytotox,Peg3 promoter,Shn3 inh set2,MITF TRPM1 inh,CF NFkB inh
C[C@H]1CN([C@@H](C)CO)C(=O)CCCn2nncc2CO[C@@H]1CN(C)C(=O)NC1CCCCC1,10,3,2,-21,.,-21
CCCCNC(=O)c1cc2cc(CC)ccc2[nH]1,-110,-6,-87,-1,-24,2
CCOC(=O)c1ccc(NS(=O)(=O)c2ccc3c(c2)NC(=O)CCS3)cc1,12,3,3,19,3,17
CC1(C(=O)NS(=O)(=O)c2ccc3c(c2)CCO3)CCN1C(=O)C1(c2ccc(Cl)cc2)CCC1 (stereo not drawn),10,9,1,-11,.,6
COc1ccc(N2CCN(CCC(=O)c3ccc4ccccc4c3)CC2)cc1,-4,-8,104*,-9,5,15
Fc1ccc(-[n+]2nc(Nc3ccccc3)sc2-c2c(Cl)cccc2Cl)cc1,-3,-2,59*,19,8,32
COc1cccc2c1cc1c(=O)n(CC(=O)NCCCN3CCCCC3)nc(C)n12,0,11,5,-1,0,-17
Cc1ccc(O)c(Cc2cc(C)cc(Cc3cc(C)ccc3O)c2O)c1,17,6,56*,13,.,21
CCOc1cc(C)c(S(=O)(=O)Nc2ccc3cn[nH]c3c2)cc1C,10,0,30,87*,41,2
N=c1n(Cc2ccc(Cl)cc2)c2ccccc2n1CC(O)COc1ccccc1 (stereo not drawn),-22,-50,101*,86*,94*,34
CCc1nc2ccc(C(=O)NC3CCN(Cc4ccccc4)CC3)cn2c1N(C)Cc1cc2ccccc2s1,-4,-8,94*,49,.,31
O=C(NCCCn1ccnc1)c1ccc(N2CCCCC2)c([N+](=O)[O-])c1,2,7,7,-19,12,-15
COc1ccc(C(=O)Nc2cc(C)nn2-c2ccc(C)cc2)cc1,12,-9,-4,7,7,-11
COCCN1C[C@@H](CO)O[C@@H](n2cnc3c(NCc4ccco4)ncnc32)C1,12,-12,10,-5,.,-31
O=C(NC1CCCCC1)C(c1ccncc1)N(Cc1ccccc1)C(=O)c1ccc(-c2ccccc2)[nH]1 (stereo not drawn),-32,-50*,14,34,21,38
CN(CC(=O)Nc1cccc(F)c1)C(=O)CCNC(=O)c1ccco1,2,-6,22,-15,1,-8
Cn1c(=O)c2c(nc(NCc3ccc4c(c3)OCO4)n2Cc2ccc(F)cc2)n(C)c1=O,18,-6,56*,79,15,3
COc1cccc(C(=O)c2c(-c3ccccc3)ncc3cc(OC)c(OC)cc23)c1,-1,0,9,4,-8,20
COc1ccc(S(N)(=O)=O)cc1C(=O)OCC(=O)N1CCCC(C)C1 (stereo not drawn),7,8,15,1,6,15
COc1ccc(-n2nc3c(N4CCC(C(=O)NCC(C)c5ccccc5)CC4)nnc(C)c3c2C)cc1 (stereo not drawn),11,-4,75*,?,68*,13

# From PubChem
